Screens as filed in PubChem.
RORgamma inh = blocks mouse ROR gamma transcriptional activity. P51450. Drosophila S2 Gal4-RORgamma UAS-luciferase reporter, 20 h. Potency, µM (series often up to 53.6 µM), hits mostly inhibitors. 310,000 compounds, 5.4% hits. AID 2551; also: nearly all actives have a fitted effect of over 60% in size
Target sequence (P51450 whole entry, looked up, the tested form may be a part): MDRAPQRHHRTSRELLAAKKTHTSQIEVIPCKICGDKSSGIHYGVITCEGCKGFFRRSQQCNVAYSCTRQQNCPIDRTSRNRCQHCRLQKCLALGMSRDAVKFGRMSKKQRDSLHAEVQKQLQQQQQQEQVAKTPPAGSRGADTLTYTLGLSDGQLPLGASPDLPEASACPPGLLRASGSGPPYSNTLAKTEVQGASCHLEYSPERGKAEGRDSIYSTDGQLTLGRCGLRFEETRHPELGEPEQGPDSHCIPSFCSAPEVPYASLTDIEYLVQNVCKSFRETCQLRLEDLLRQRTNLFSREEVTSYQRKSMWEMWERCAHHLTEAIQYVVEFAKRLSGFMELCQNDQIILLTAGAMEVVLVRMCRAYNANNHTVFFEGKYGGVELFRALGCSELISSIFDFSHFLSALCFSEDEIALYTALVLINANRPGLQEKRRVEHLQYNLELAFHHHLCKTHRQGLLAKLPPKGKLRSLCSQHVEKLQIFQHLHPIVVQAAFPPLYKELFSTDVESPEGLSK
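Schneider cells (Drosophila), stable Gal4 DBD–ROR gamma + UAS-luc; 1 hr cmpd preincubation; Cu2+ induction 700 uM final; 20 hr ambient; luminescence.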
Gal4-VP16 FLuc = counter-screen for ROR gamma inhibitors: Gal4-VP16 reporter | 310,000 compounds, 3.5% hits | Drosophila S2 Gal4-VP16 UAS-luciferase, luminescence, 20 h | Potency, µM (doses to about 53.6 µM), hits mostly inhibitors;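 also: Gal4-VP16 expression switched on by copper sulfate through the metallothionein promoter; nearly all actives have a fitted effect of over 50% in size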
Tau FP inhib = tau fibrillization inhibition (FP); 280,000 compounds, 0.39% hits; K18 P301L tau heparin fibrillization, Alexa594 FP, 6 h; P10636; AID 1468; Potency, µM (top dose mostly 57.7 µM), usual class: inhibitors; also: nearly all actives have a fitted effect of over 55% in size
Target sequence (P10636 561-689 P618L limits assumed): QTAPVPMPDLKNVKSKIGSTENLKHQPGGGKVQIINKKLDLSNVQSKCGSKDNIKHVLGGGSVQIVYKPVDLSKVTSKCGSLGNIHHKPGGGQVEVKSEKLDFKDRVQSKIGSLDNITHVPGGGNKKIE
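Read-out: fluorescence polarization of Alexa 594-labeled tau (0.24 uM), 555 nm excitation, 632 nm emission. Mixtures held 15 uM unlabeled K18 P301L, compound and 20 uM heparin, pH 7 acetate buffer, incubated 6 hr at 37 C.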
Tau fibril ThT = tau fibrillization inhibition (ThT binding); P10636; recombinant tau K18 P301L, heparin-induced fibrillization, ThT fluorescence; Potency, µM (top dose mostly 57.4 µM), hits mostly inhibitors; 270,000 compounds, 2.1% hits; AID 1460; also: nearly all actives have a fitted effect of over 55% in size
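Tau K18 P301L fragment (15 uM unlabeled plus 0.24 uM Alexa 594-labeled) in 100 mM sodium acetate pH 7 with compound, fibrillization induced by 20 uM heparin for 6 hr at 37 C. Thioflavin T (30 uM) added, fluorescence read after 1 hr (ex 450, em 510 nm).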
Tau fluor cs = counter-screen for tau fibril formation inhibitors | tau K18 P301L Alexa594 fluorescence, heparin fibrillization | Potency, µM (series often up to 57.7 µM) | 280,000 compounds, 0.93% hits | AID 1463; also: nearly all actives have a fitted effect of over 55% in size
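Human tau K18 P301L (15 uM unlabeled, 0.24 uM Alexa 594-labeled) in 100 mM sodium acetate pH 7 with 20 uM heparin, 6 hr at 37 C. ThT 30 uM added, 1 hr ambient; Alexa 594 FP and total fluorescence read at 555/632 nm.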
A number is an active result; i = inactive; ? = inconclusive; nt = no result given; ! = not active in a repeat; [ ] = dose if it differs, or a comment. Compounds with a hit are over-represented: about 7.3% of the library has one in this group of screens. Calls follow the shape of the dose curve; as a rule, active = well fitted curve in the direction sought with a large enough effect; inconclusive = small, poorly fitted or top-dose-only effect, or another doubt; inactive = no such curve, though single readings can be large; an effect the other way counts as inactive or inconclusive.

SMILES	RORgamma inh	Gal4-VP16 FLuc	Tau FP inhib	Tau fibril ThT	Tau fluor cs
COc1ccc(CCNC(=O)CCn2c(=O)c3cccn3c3ccc(F)cc32)cc1OC	nt	nt	i	i	i
O=C(CN1C=NS(=O)(=O)c2ccccc21)Nc1ccc(F)cc1	nt	nt	i	i	i
Cc1nn(-c2ccccc2)c(N2CCCC2)c1/C=N/NC(=O)c1cc2ccccc2cc1O	3.5µM	3.5µM	i	i	i
COc1ccccc1NC(=O)CSc1ncc2c(n1)-c1ccccc1N(Cc1ccccc1C)S2(=O)=O	nt	nt	?	i	i
CCN1CCN(C2=C(NS(=O)(=O)c3ccc(C)cc3)C(=O)c3ccccc3C2=O)CC1	?	i	nt	nt	nt
CSc1cccc(NC(=S)N(CCCN2CCCC2)Cc2cccn2Cc2ccc(Cl)cc2)c1	13µM	i	i	?	?
COc1ccc(C/C(N)=N/OC(=O)CCc2ccccc2)cc1	i	i	nt	nt	nt
O=C(O)/C=C\C(=O)Nc1ccc(N2CCN(c3ccc(F)cc3)CC2)cc1	i	i	i	5.6µM	?
O=C(NCCc1ccc(F)cc1)N[C@@H](Cc1ccccc1)C(=O)O	i	i	nt	nt	nt
O=C(O)C(=O)/C(=C\c1ccccc1)c1ccc2ccccc2n1	i	i	i	?	i
CN(C)c1ccc(N=Cc2nc(-c3ccccc3)oc2O)cc1	i	?	i	2.2µM	?
CCOc1ccc(N(CCCCO)C(=S)NC(=O)c2ccc(C)c(Br)c2)cc1	2.5µM	5.6µM	i	?	i
Cc1cccc(CC2SC(N)=NC2=O)c1 (centres undefined)	i	i	i	i	i
Cc1csc(NC(=O)CSc2nsc(SCC(=O)Nc3nc(C)cs3)c2C#N)n1	i	i	i	4µM	10µM[quencher]
CC(=O)N1[C@H](C)C=C[C@]1(Cc1ccccc1)C(=O)NCc1ccc(C)o1	?	?	i	i	i
O=C(COC(=O)c1ccc2c(c1[N+](=O)[O-])C(=O)c1ccccc1C2=O)NC1CC1	?	18µM	i	10µM	?
O=C(NC(=S)NNC(=O)c1ccccc1O)c1cccnc1	i	i	i	i	i
CCSc1nc2ccccc2c(=O)n1Cc1ccc(F)cc1	i	i	i	i	i
CCn1c(-c2cc(-c3ccc(C)cc3)nc3ccccc23)n[nH]c1=S	1.1µM	i	i	i	i
O=S(=O)(Nc1cccc2ncccc12)c1cccs1	2.24µM	i[0.365 µM]	i	i	i
CC(C)C[C@@H](CC(=O)N[C@@H](CCCN)CC(=O)N[C@@H]1CCNC[C@H]1C(=O)N[C@H](CC(=O)N[C@@H](CCC(=O)O)CC(=O)O)Cc1ccccc1)NC(=O)[C@@H]1CNCC[C@H]1N	i	i	i	i	i
O=c1c(-c2cccs2)nc2cnc(Oc3cccc(Cl)c3)nc2n1C[C@H]1CCCO1	?	i	nt	nt	nt
FC(F)Oc1ccc(NC(=S)NCc2ccccc2)cc1	13µM	?	i	i	i
C/C(=N\N(Cc1ccccc1)c1ccccc1)c1cccnc1	i	i	i	i	i
COC1CCC(C(=O)c2ccc3nc4c(cc3c2)CCCO4)CC1 (centres undefined)	i	i	i	i	i
SMILES	RORgamma inh	Gal4-VP16 FLuc	Tau FP inhib	Tau fibril ThT	Tau fluor cs
CC[C@H](C)[C@H](NC(=O)[C@H](CCCNC(=N)N)NC(=O)[C@@H]1CCCN1C(=O)[C@H](Cc1ccccc1)NC(=O)[C@H](Cc1cnc[nH]1)NC(=O)[C@H](CCCNC(=N)N)NC(=O)[C@@H](NC(=O)[C@H](C)NC(=O)[C@H](CCC(=O)O)NC(=O)[C@H](CC(N)=O)NC(=O)[C@@H](N)CCCCN)C(C)C)C(=O)N[C@@H](Cc1c[nH]c2ccccc12)C(=O)N[C@@H](CC(C)C)C(=O)O	i	i	nt	nt	nt
O=C1C=C(c2ccccc2)C(=O)N1Nc1ccccc1	4.5µM	5µM	i	?	i
Cc1cnc2c(c1SCC(=O)N(C)c1ccccc1)c(=O)n(C)c(=O)n2C	nt	nt	i	i	i
COc1ccc(NC(=S)NC(=O)C2CCCCC2)cc1	i	i	nt	nt	nt
CC(C)(C)C(=O)Nc1cccc(-c2nc3ccccc3c(=O)o2)c1	14.1µM	?	i	i	i
O=C(O)CCSCC(=O)c1ccc2c(c1)OCCO2	2µM	3.5µM	i	?	i
COc1ccc(OC)c(NC(=O)CC2C(=O)NCCN2C(=O)C(F)(F)F)c1 (centres undefined)	nt	nt	i	i	i
CC(C)c1ccccc1NC(=O)COC(=O)CCN1C(=O)/C(=C\C=C\c2ccccc2)SC1=S	2.5µM	4µM	?	?	i
CCN(CC)C(=O)c1[nH]cnc1C(=O)N[C@@H](C)C(=O)OCc1ccccc1	i	i	i	i	i
O=[N+]([O-])c1ccc(/C=N/NC(=S)Nc2ccc(Cl)cc2Cl)s1	?	?	i	?	?
COc1ccc2c(COC(=O)c3n[nH]c4ccccc34)cc(=O)oc2c1	i	i	i	?	i
Cc1ccc2c(c1)cc1c(=O)n(CC(=O)NC3CCCCC3)nc(C)n12	nt	nt	i	i	i
CCN(CC)c1ccc(C=Nc2ccc(C)cc2C)c(O)c1	i	i	i	?	i
Cc1ccc(NC(=S)NNc2ncc(C(F)(F)F)cc2Cl)cc1	13µM	11µM	i	i	i
Cc1ccc(C)c(NC(=S)c2ccc3ccccc3n2)c1	2µM	5.6µM	i	?	i
CCOC(=O)C1CCN(c2ncnc3c2cnn3C)CC1	i	i	nt	nt	nt
CCN(C(=O)Cn1c(=O)oc2cc(Cl)ccc21)c1cccc(C(F)(F)F)c1	nt	nt	i	i	i
CCCCNC(=O)CCc1nc2cccnc2n1Cc1ccccc1	i	i	nt	nt	nt
CCN(CC)CCCn1c(=S)[nH]c2cc(C(=O)OC)ccc2c1=O	i	i	i	i	i
CCOc1cc(C2C(C(=O)OC)=C(C)NC3=C2C(=O)c2ccccc23)c(Br)cc1O (centres undefined)	nt	nt	i	5.01µM	14.1µM[quencher]
Cc1cccc(OCC(=O)O/N=C(\N)c2ccccn2)c1	i	i	i	?	i
Cc1cc(/C=C2\C(=N)N3N=C(c4ccco4)SC3=NC2=O)c(C)n1Cc1ccccc1	i	i	i	13µM	?
CC1CCN(C2=C(NS(=O)(=O)c3ccc(Br)cc3)C(=O)c3ccccc3C2=O)CC1	i	?	nt	nt	nt
COc1ccc(-c2cc(C(=O)NCCc3ccc(OC)c(OC)c3)c3c(-c4ccc(F)cc4)[nH]nc3n2)cc1	nt	nt	i	i	i
O=S(=O)(c1ccc(N2CCCC2)cc1)C(F)(F)F	?	5.6µM	i	i	i
SMILES	RORgamma inh	Gal4-VP16 FLuc	Tau FP inhib	Tau fibril ThT	Tau fluor cs
COc1ccc2[nH]cc(CCNC(=O)c3cnn(-c4ccc(C)cc4)c3C3CCN(C(=O)OC(C)(C)C)CC3)c2c1	nt	nt	i	i	?
COc1ccc(N=C2NN=C(c3ccc4c(c3)OCCO4)CS2)cc1	i	i	?	7.08µM	?
CCN(CC(=O)Nc1ccc(C(=O)Nc2ccc(OC)cc2)cc1)Cc1nc2ccccc2c(=O)[nH]1	3.16µM	?	i	?	?
Cc1cc(C)n(CC(=O)N2c3ccccc3Sc3ccccc32)n1	7.1µM	i	i	i	i
COc1cccc(Cn2c(=S)[nH]c3ccc(N4CCOCC4)cc3c2=O)c1	2.82µM	6.31µM	i	i	i
Oc1oc(-c2ccccc2)nc1C=NCc1ccccc1	?	?	i	i	?
COc1ccccc1NC(=O)c1ccc2[nH]c(C)c(C)c2c1	i	i	nt	nt	nt
CN1CC(=O)NC1=NC(=O)c1cc(F)c(F)cc1Cl	10µM	?	i	i	i
COc1ccc(NC(=O)CSCc2cc(=O)n3cc(C)sc3n2)cc1	i	i	nt	nt	nt
CN1C(=S)N(c2cccnc2)C(=O)/C1=C\c1ccc(N(C)C)cc1	i	i	i	3.98µM	?
CC(O)/C=C/c1ccc2ccccc2n1 (centres undefined)	?	i	i	?	i
Cc1ccc(NC(=O)N2CCc3cc(S(=O)(=O)N4CCC(C)CC4)ccc32)cc1C	nt	nt	?	i	i
